Laboratory results published in the supplement of paper PMC6555819.

What was measured:
Experiment in all cases: PBM binding z-score (relative to random genomic background probes); higher = stronger binding; sequences stand for … in GC…GCGATTGACAGCGTAGAATGAAGG
[1] = system: RARb homodimer (NR concentration 270 nM)
Procedure, shortened: (§1)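 Ligand-free nuclear receptor dimers were applied to custom Agilent 4×180K protein-binding microarrays whose double-stranded probes carried direct-repeat seeds, single-nucleotide variants, half-site ablations and random human genomic background sequences in 34-nt variable regions. Incubation lasted 1 h. Binding z-scores were computed against the random background probes from regression-normalized fluorescence.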

[2] = system: RARg:RXRa (NR concentration 270 nM, RXRa partner concentration 90 nM)
Procedure, shortened: as §1

[3] = system: RARg homodimer (NR concentration 270 nM)
Procedure, shortened: as §1

[4] = system: RXRa DBDmut IVT, anti-RXR (DBD mutation: RXRa K156A/R161A, NR concentration 90 nM)
Procedure, shortened: as §1

[5] = system: RXRa homodimer (NR concentration 180 nM)
Procedure, shortened: as §1

[6] = system: THRa:RXRa (NR concentration 90 nM, RXRa partner concentration 90 nM)
Procedure, shortened: as §1

[7] = system: THRa homodimer (NR concentration 90 nM)
Procedure, shortened: as §1

[8] = system: VDR homodimer (NR concentration 270 nM)
Procedure, shortened: as §1

Row | Sequence | PBM binding z-score [1] | PBM binding z-score [2] | PBM binding z-score [3] | PBM binding z-score [4] | PBM binding z-score [5] | PBM binding z-score [6] | PBM binding z-score [7] | PBM binding z-score [8]
1 | CCAGACAGGTGAAAGGTGACTCAGTCTGGTACGC | 1.63 | 2.35 | 1.15 | -0.229 | 3.18 | 1.44 | 0.239 | 0.14
2 | TATCGGAGGACACGAAGGTCAGAGCTTTCCAGAG | 3.47 | 3.17 | 3.73 | 0.00455 | 1.79 | 2.88 | 0.977 | 1.46
3 | TAGCCTAGGTCGTTGGGCCAGTATAGTACGCATC | 0.513 | 0.529 | 0.698 | 0.311 | 0.61 | 0.621 | 0.0467 | 0.0773
4 | CAGACAGGGTCAGCTAGGCCAGAGTAGGGACGGC | 3.06 | 4.3 | 4.64 | 1.59 | 4.42 | 3.01 | 0.505 | 0.912
5 | CAGACTGGGGCAGAAAGGTTACCATACCATCCGG | 2.4 | 2.09 | 1.85 | -0.43 | 1.98 | 1.29 | -0.421 | 0.0589
6 | TCTTGTAGATCAGCAGGTTTAGAAAGCTGGCCAA | -0.607 | -0.508 | -0.884 | 0.412 | -0.374 | -0.307 | -0.755 | -0.457
7 | GCGACTGTGGCAAAGCAGGTTACCATAAGGTTGG | 0.168 | -0.101 | -0.193 | -0.432 | 0.102 | 1.22 | -0.306 | -1.03
8 | TCTCGGAGGAGACGAAAGGTCAGAGCTCGACATC | 4.19 | 3.79 | 3.46 | 0.134 | 4.08 | 2.42 | 0.0723 | 0.0625
9 | CCAACTGGGGCATAAGGTTACCATAAGCCAGCCC | 1.68 | 1.52 | 1.12 | -0.33 | 1.24 | 1.97 | 1.29 | 0.0835
10 | CCTTACGGCTCAAGGTTATAGCACGGGTGGTACG | 0.426 | 0.285 | 0.278 | -0.298 | 0.615 | 1.05 | 0.716 | 0.469
11 | CCTCGGGGGACAACAGGAGGTCAGAGCTGCCAGA | 3.75 | 4.66 | 4.32 | 0.347 | 2.89 | 3.22 | 1.07 | 1.19
12 | CCTACTGGGCCAAAAAGGTCTTTGATGCCGATAA | 0.452 | -0.217 | -0.013 | -0.428 | -0.121 | -0.113 | -0.671 | -0.382
13 | GGAACGAGGGCAATGTTGATAGCATCTGTCGACG | 0.983 | 1.08 | 1.66 | 1.93 | 0.843 | 0.966 | -0.016 | 0.72
14 | CCTGCTAGATCATGGTCAGCTAATCTACAGTATG | -0.429 | -0.127 | 0.142 | 0.516 | -0.185 | -0.68 | -1.23 | -0.86
15 | GCTGCTAGGTCAGGTTTGTCAGCTAACGGGTACG | 2.21 | 2.03 | 2.94 | 0.952 | 0.681 | 1.48 | 0.489 | 0.755
16 | TCATATAGGTATATGCTAGGTGAAAGTCCGATCT | 0.347 | 0.291 | 0.277 | 1.6 | 0.588 | 1.23 | 0.758 | -0.0233
17 | CGTCAAAGTTCAACTAACGTAACGTAAAGCACGC | 4.09 | 5.71 | 6.79 | 4.56 | 4.65 | 1.97 | 0.0138 | 3.38
18 | TCTTGTAGATCAAAGGTTGAGAAAGCCGAAGCCT | 0.0942 | 0.326 | -0.192 | 0.518 | 1.08 | 0.142 | -0.747 | -0.223
19 | TAGGCTAGGTCATTCAGGGGCCAGTATAGAAAGC | 3.57 | 6.42 | 4.85 | 1.71 | 3.26 | 3.7 | 0.658 | 1.95
20 | TCTAGCATGCCAGAGGGTCACTCAAGAGGTACGG | 2.71 | 2.48 | 2.22 | 0.0251 | 2.7 | 1.7 | -0.281 | 0.555
21 | TCGAGTAGGTTACCAATGGGGCACTCAGCTTTCT | 0.601 | 1.21 | 0.434 | 0.0606 | 0.428 | 0.0127 | -0.648 | -0.704
22 | ATATGTAGGTTAGCTGGGGTAATTCAGACTAGGC | 0.856 | 0.69 | 0.761 | 0.642 | 0.773 | 3.87 | 0.672 | 0.606
23 | TCTTGTTGGTCACGGAGGTCACACACGACGGGTA | 4.67 | 5.21 | 5.01 | 1.25 | 5.34 | 3.66 | 3.03 | 3.59
24 | ATCTCTCGGTAACAAGTTCAGTGAAAGAGAGGAC | 1.84 | 0.867 | 1.2 | 0.226 | 0.539 | 0.976 | 0.753 | 2.29
25 | ATTAGCAGGCCAAGGGTCACTCAAGATTAGTCCG | 3.64 | 4.22 | 3.71 | 0.43 | 4.3 | 2.7 | 0.321 | 0.941
26 | AATACAGGGTCATCGTAGGCCAGAGAACGCACAG | 3.8 | 6.12 | 5.66 | 3.55 | 6.83 | 4.95 | 1.74 | 2.9
27 | CGAACTAGGTCAAGGTCAAAGTCGGTTTGTGCCA | 4.96 | 5.97 | 6.77 | 3.12 | 5.78 | 4.11 | 3.7 | 4.23
28 | CAAATTAGGTCAAGAGGTCAAAGTCCGCTTCCCG | 5.68 | 8.43 | 7.88 | 3.08 | 8.85 | 4.42 | 2.88 | 5.32
